{"source": "ChEMBL document CHEMBL3988442", "about": "“University of Dundee, Small-Polar-MMV Screening Library” (2021)", "data": [{"biological_target": "Shiga toxin 2 (Escherichia coli O157:H7) (UniProt P09385+P09386)", "assay": "E. coli 0.157:H7 Shiga Toxin SOP - stx2 screening assay", "type": "functional", "parameters": "scale not given: direction of the effect not stated beside the values", "settings": "30 µM", "units": {"Percent Effect": "%"}, "values": [{"compound": "CCc1n[nH]c(C2CN(C(=O)c3nc(C)ncc3Cl)CCO2)n1", "note": "(stereo not given)", "Percent Effect": -0.974}, {"compound": "CC(C)c1nc(C2CCCN2C(=O)c2cnc[nH]2)no1", "note": "(stereo not given)", "Percent Effect": 26.7}, {"compound": "NC[C@H]1CC[C@H](C(NC(=O)c2ccccn2)c2ccccn2)CC1", "note": "(stereo not given in full)", "Percent Effect": 17}, {"compound": "CCc1nc(C2CCCN2C(=O)CCNS(C)(=O)=O)no1", "note": "(stereo not given)", "Percent Effect": -0.995}, {"compound": "CC(C)CN1CCN(C(=O)Nc2cc(C(F)(F)F)c[nH]c2=O)CC1", "Percent Effect": 5.35}, {"compound": "CC(=O)NC1CCCN(C(=O)NCc2cccnc2N(C)C)C1", "note": "(stereo not given)", "Percent Effect": -12.4}, {"compound": "O=C(C1CCC1)N1CCN(c2snc3ccccc23)CC1", "Percent Effect": 10.4}, {"compound": "Clc1ccc(-n2cc(CNC3CCc4ncnn4C3)cn2)cc1", "note": "(stereo not given)", "Percent Effect": -39.9}, {"compound": "FC(F)(F)Cn1ccnc1CN1CCOC(Cn2cccn2)C1", "note": "(stereo not given)", "Percent Effect": 8.38}, {"compound": "CN(CCC(F)(F)F)C(=O)C1CCCN1C(=O)OC(C)(C)C", "note": "(stereo not given)", "Percent Effect": -21.4}, {"compound": "CCOC(=O)NC(CNC(=O)CCc1ccccn1)CC(C)C", "note": "(stereo not given)", "Percent Effect": 0.307}, {"compound": "O=C(NCCC1=CCCCC1)C1CCCN(c2ccc3nncn3n2)C1", "note": "(stereo not given)", "Percent Effect": -5.94}, {"compound": "Cc1cnn(CC2CN(CC(=O)NCc3ccccn3)CCO2)c1", "note": "(stereo not given)", "Percent Effect": -5.07}, {"compound": "COCCNC(=O)NCCc1ccn(-c2ccccc2)n1", "Percent Effect": 3.32}, {"compound": "Cc1cnn(CCC(=O)N2CCOC(c3nc(C(C)(C)C)n[nH]3)C2)c1", "note": "(stereo not given)", "Percent Effect": -26.2}, {"compound": "O=C(CCn1cccn1)N1C[C@@H]2CC[C@H](C1)N(Cc1ccccn1)C2=O", "Percent Effect": 3.51}, {"compound": "COc1ccc(CN2CCC3(CC2)NC(=O)CC3c2ccncc2)cc1", "note": "(stereo not given)", "Percent Effect": 9.6}, {"compound": "CCc1cc(NCC(O)CN2CCCCC2)n2ncnc2n1", "note": "(stereo not given)", "Percent Effect": -8.11}, {"compound": "COc1ccc(NC(C)C(=O)N2CCN(Cc3ccccc3)CC2)cn1", "note": "(stereo not given)", "Percent Effect": -11.8}, {"compound": "Cc1ccc(OCCC(=O)NC2CCc3nccn3C2)cc1", "note": "(stereo not given)", "Percent Effect": -18}, {"compound": "CC(=O)N1N=C(c2ccccc2)OC1C(=O)NCCc1cccc(Cl)c1", "note": "(stereo not given)", "Percent Effect": 19.6}, {"compound": "CCn1c(CN2CCC(O)(C(=O)OC)CC2)nc2c(F)cccc21", "Percent Effect": -24.9}, {"compound": "CC(C)N1Cc2c(C(=O)N3CCOCC3)nn(C)c2C1", "Percent Effect": 5.36}, {"compound": "CCOc1ccccc1C(CC(=O)Nc1ccccc1F)NC(C)=O", "note": "(stereo not given)", "Percent Effect": 31.5}, {"compound": "Cc1ccc(C(CNCC2CC2)N2CCOCC2)s1", "note": "(stereo not given)", "Percent Effect": -22.1}, {"compound": "CCN(C)c1ncnc2c1CCN(C(=O)N1CCCC1)CC2", "Percent Effect": -30.9}, {"compound": "CS(=O)(=O)CCN1CCC2(CCCN(C3CCOCC3)C2=O)C1", "note": "(stereo not given)", "Percent Effect": -11.9}, {"compound": "O=C(c1ccnnc1)N1C[C@H]2CCC[C@@]2(COCC2CCOCC2)C1", "Percent Effect": -0.366}, {"compound": "O=C([C@H]1COC[C@H]2CN(C3CCCC3)C[C@H]21)N1CCCCO1", "Percent Effect": -2.98}, {"compound": "Cc1cc(C)c(CNC(=O)NCC(O)COc2ccccc2)c(=O)[nH]1", "note": "(stereo not given)", "Percent Effect": 27.6}, {"compound": "CNc1nc(C(=O)N2CCCC(c3nccn3CC3CCC3)C2)cs1", "note": "(stereo not given)", "Percent Effect": 2.21}, {"compound": "COc1ccc(-n2ccc(C(=O)N3CCN(C)CC3C)n2)cc1", "note": "(stereo not given)", "Percent Effect": -0.158}, {"compound": "Cn1nc2c(cc1=O)CN(Cc1nc(-c3cccs3)no1)CC2", "Percent Effect": 3.81}, {"compound": "Cc1cnc(N2CC3(CCN(C(=O)c4ccoc4)C3)C2)nc1", "Percent Effect": -36.5}, {"compound": "CC(C)CCn1[nH]c(CNc2ccccc2)nc1=O", "Percent Effect": -8.36}, {"compound": "CC(NC(=O)N1CCN(c2ccc(Cl)cc2)CC1)C(=O)N1CCSCC1", "note": "(stereo not given)", "Percent Effect": 11.9}, {"compound": "CN(C)C(=O)N1CCN(C(=O)CCc2ccccc2)[C@H]2CS(=O)(=O)C[C@H]21", "Percent Effect": -13.3}, {"compound": "CC(C)C(Sc1nnnn1-c1ccccc1)C(=O)NCc1cccnc1", "note": "(stereo not given)", "Percent Effect": 8.76}, {"compound": "CS(=O)(=O)CC(=O)N1C[C@@H]2COC[C@]2(c2nnc(C3CC3)o2)C1", "Percent Effect": -40.1}, {"compound": "CN(Cc1nnc(C2CC2)n1C)C1CCN(Cc2ccc(F)cc2)C1", "note": "(stereo not given)", "Percent Effect": 9.62}]}]}
